PubChem BioAssay AID1159580 (chemical genetic matrix, 2015)
“And” between values parts separate entries of the source, which are not always exact repeats. Equal values may be shown once. In all, about 5,500 compounds went through this assay and about 2,000 (36%) were called active. Another 18% or so got no clear call; they are omitted. Cut-off read from the data, not from the text of the source: active = normalized growth mostly below about 0.91 (no sharp cut-off); inconclusive = no clear call, values can overlap the other calls; inactive = mostly above about 0.92. This is one part of the list.

Assay: chemical genetic growth profiling, strain panel (AID 1159580);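 note: tested at 20 µM; growth read once vehicle control cultures reached saturation at 30 °C; 1 = growth at the plate median or of vehicle wells; lower values mean less growth of the strain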
Conditions: growth OD

Measured: normalized growth

CSCCC(N)C(=O)NC(CC(C)C)C(=O)NC(Cc1ccccc1)C(=O)O (configuration not stated)
inactive: S. cerevisiae deletion strains, locus YAL013W, strain DEP1, stronger effect = lower value 1.01 | S. cerevisiae deletion strains, locus YBR021W, strain FUR4, stronger effect = lower value 1.02 | S. cerevisiae deletion strains, locus YBR229C, strain ROT2, stronger effect = lower value 1.01 | S. cerevisiae deletion strains, locus YCL029C, strain bik1, stronger effect = lower value 0.987 | S. cerevisiae deletion strains, locus YDL035C, strain GPR1, stronger effect = lower value 1.02 | S. cerevisiae deletion strains, locus YDL074C, strain BRE1, stronger effect = lower value 1.05 | S. cerevisiae deletion strains, locus YDL101C, strain DUN1, stronger effect = lower value 1.02 | S. cerevisiae deletion strains, locus YDL134C, strain PPH21, stronger effect = lower value 1.02 | S. cerevisiae deletion strains, locus YDL185W, strain tfp1, stronger effect = lower value 1 | S. cerevisiae deletion strains, locus YDL192W, strain arf1, stronger effect = lower value 1 | S. cerevisiae deletion strains, locus YDR101C, strain arx1, stronger effect = lower value 0.994 | S. cerevisiae deletion strains, locus YDR150W, strain NUM1, stronger effect = lower value 1.02 | S. cerevisiae deletion strains, locus YDR162C, strain NBP2, stronger effect = lower value 1.02 | S. cerevisiae deletion strains, locus YDR318W, strain mcm21, stronger effect = lower value 0.978 | S. cerevisiae deletion strains, locus YDR388W, stronger effect = lower value 0.995 | S. cerevisiae deletion strains, locus YDR502C, strain sam2, stronger effect = lower value 1.01 | S. cerevisiae deletion strains, locus YEL061C, strain CIN8, stronger effect = lower value 1.01 | S. cerevisiae deletion strains, locus YER110C, stronger effect = lower value 0.994 | S. cerevisiae deletion strains, locus YER155C, strain BEM2, stronger effect = lower value 1.01 | S. cerevisiae deletion strains, locus YER167W, strain BCK2, stronger effect = lower value 1.02 | S. cerevisiae deletion strains, locus YGL078C, strain dbp3, stronger effect = lower value 0.987 | S. cerevisiae deletion strains, locus YGL086W, strain mad1, stronger effect = lower value 0.999 | S. cerevisiae deletion strains, locus YGL248W, strain PDE1, stronger effect = lower value 1.02 | S. cerevisiae deletion strains, locus YGR078C, strain PAC10, stronger effect = lower value 1.03 | S. cerevisiae deletion strains, locus YGR135W, strain pre9, stronger effect = lower value 1 | S. cerevisiae deletion strains, locus YGR229C, strain SMI1, stronger effect = lower value 1.04 | S. cerevisiae deletion strains, locus YGR252W, strain gcn5, stronger effect = lower value 0.956 | S. cerevisiae deletion strains, locus YHR030C, strain SLT2, stronger effect = lower value 1 and 1.02 | S. cerevisiae deletion strains, locus YHR079C, strain IRE1 (second series), stronger effect = lower value 0.988 | S. cerevisiae deletion strains, locus YHR079C, strain IRE1, stronger effect = lower value 1.01 | S. cerevisiae deletion strains, locus YHR094C, strain hxt1, stronger effect = lower value 0.996 | S. cerevisiae deletion strains, locus YHR129C, strain ARP1, stronger effect = lower value 1.01 | S. cerevisiae deletion strains, locus YHR200W, strain rpn10, stronger effect = lower value 0.995 | S. cerevisiae deletion strains, locus YIL066C, strain RNR3, stronger effect = lower value 1.01 | S. cerevisiae deletion strains, locus YIL073C, strain SPO22, stronger effect = lower value 1 | S. cerevisiae deletion strains, locus YIL125W, strain kgd1, stronger effect = lower value 1 | S. cerevisiae deletion strains, locus YIR030C, strain dcg1, stronger effect = lower value 0.998 | S. cerevisiae deletion strains, locus YJL095W, strain BCK1, stronger effect = lower value 1.04 and 0.991 | S. cerevisiae deletion strains, locus YJL134W, strain LCB3, stronger effect = lower value 1.01 | S. cerevisiae deletion strains, locus YJL168C, strain set2, stronger effect = lower value 0.998 | S. cerevisiae deletion strains, locus YJL187C, strain SWE1 (second series), stronger effect = lower value 1.02 | S. cerevisiae deletion strains, locus YJR043C, strain POL32, stronger effect = lower value 1 | S. cerevisiae deletion strains, locus YJR066W, strain TOR1, stronger effect = lower value 0.934 | S. cerevisiae deletion strains, locus YJR075W, strain HOC1, stronger effect = lower value 1.02 | S. cerevisiae deletion strains, locus YKL009W, strain mrt4, stronger effect = lower value 0.993 | S. cerevisiae deletion strains, locus YKL068W, stronger effect = lower value 0.987 | S. cerevisiae deletion strains, locus YKL085W, strain MDH1 (second series), stronger effect = lower value 1 | S. cerevisiae deletion strains, locus YKL085W, strain MDH1, stronger effect = lower value 1 | S. cerevisiae deletion strains, locus YKL190W, strain CNB1, stronger effect = lower value 1.01 | S. cerevisiae deletion strains, locus YKR001C, strain vps1, stronger effect = lower value 0.995 | S. cerevisiae deletion strains, locus YLR039C, strain RIC1, stronger effect = lower value 1.07 | S. cerevisiae deletion strains, locus YLR058C, strain SHM2, stronger effect = lower value 1.01 | S. cerevisiae deletion strains, locus YLR102C, strain apc9, stronger effect = lower value 0.994 | S. cerevisiae deletion strains, locus YLR113W, strain HOG1, stronger effect = lower value 0.988 | S. cerevisiae deletion strains, locus YLR262C, strain YPT6, stronger effect = lower value 1.04 | S. cerevisiae deletion strains, locus YLR268W, strain sec22, stronger effect = lower value 1.01 | S. cerevisiae deletion strains, locus YLR330W, strain CHS5, stronger effect = lower value 1.01 | S. cerevisiae deletion strains, locus YLR342W, strain FKS1 (second series), stronger effect = lower value 1.01 | S. cerevisiae deletion strains, locus YLR371W, strain rom2, stronger effect = lower value 1 | S. cerevisiae deletion strains, locus YLR418C, strain cdc73, stronger effect = lower value 1 | S. cerevisiae deletion strains, locus YML016C, strain PPZ1, stronger effect = lower value 1.01 | S. cerevisiae deletion strains, locus YML032C, strain rad52, stronger effect = lower value 0.989 | S. cerevisiae deletion strains, locus YML124C, strain tub3, stronger effect = lower value 0.995 | S. cerevisiae deletion strains, locus YMR078C, strain ctf18, stronger effect = lower value 0.987 | S. cerevisiae deletion strains, locus YMR223W, strain ubp8, stronger effect = lower value 0.995 | S. cerevisiae deletion strains, locus YMR263W, strain SAP30, stronger effect = lower value 1.03 | S. cerevisiae deletion strains, locus YMR307W, strain GAS1, stronger effect = lower value 0.996 | S. cerevisiae deletion strains, locus YNL067W, strain RPL9B, stronger effect = lower value 1.03 | S. cerevisiae deletion strains, locus YNL128W, strain TEP1, stronger effect = lower value 1.03 | S. cerevisiae deletion strains, locus YNL153C, strain GIM3, stronger effect = lower value 1.02 | S. cerevisiae deletion strains, locus YNL183C, strain NPR1, stronger effect = lower value 0.928 | S. cerevisiae deletion strains, locus YNL233W, strain BNI4, stronger effect = lower value 1.02 | S. cerevisiae deletion strains, locus YNL250W, strain rad50, stronger effect = lower value 1 | S. cerevisiae deletion strains, locus YNL271C, strain bni1, stronger effect = lower value 0.994 | S. cerevisiae deletion strains, locus YNL298W, strain CLA4, stronger effect = lower value 1 | S. cerevisiae deletion strains, locus YNL307C, strain MCK1, stronger effect = lower value 0.98 | S. cerevisiae deletion strains, locus YNL322C, strain KRE1, stronger effect = lower value 1.01 | S. cerevisiae deletion strains, locus YNR052C, strain pop2, stronger effect = lower value 0.996 | S. cerevisiae deletion strains, locus YOL006C, strain TOP1, stronger effect = lower value 1.11 | S. cerevisiae deletion strains, locus YOL012C, strain htz1 0.734 | S. cerevisiae deletion strains, locus YOL147C, strain pex11, stronger effect = lower value 0.996 | S. cerevisiae deletion strains, locus YOR061W, strain CKA2, stronger effect = lower value 1.02 | S. cerevisiae deletion strains, locus YOR069W, strain VPS5, stronger effect = lower value 1.01 | S. cerevisiae deletion strains, locus YOR136W, strain idh2, stronger effect = lower value 0.989 | S. cerevisiae deletion strains, locus YOR144C, strain elg1, stronger effect = lower value 0.998 | S. cerevisiae deletion strains, locus YOR184W, strain ser1, stronger effect = lower value 0.989 | S. cerevisiae deletion strains, locus YOR231W, strain MKK1, stronger effect = lower value 1 | S. cerevisiae deletion strains, locus YOR316C, strain cot1, stronger effect = lower value 0.998 | S. cerevisiae deletion strains, locus YPL055C, strain LGE1, stronger effect = lower value 1.06 | S. cerevisiae deletion strains, locus YPL241C, strain CIN2, stronger effect = lower value 1.01 | S. cerevisiae deletion strains, locus YPL256C, strain CLN2, stronger effect = lower value 1.01 | S. cerevisiae deletion strains, locus YPR119W, strain clb2, stronger effect = lower value 0.985 | S. cerevisiae deletion strains, locus YPR141C, strain kar3, stronger effect = lower value 0.993 | S. cerevisiae deletion strains, locus YPR163C, strain tif3, stronger effect = lower value 0.989 | S. cerevisiae deletion strains, locus YPR167C, strain met16, stronger effect = lower value 0.993 | S. cerevisiae deletion strains, strain wtn01, stronger effect = lower value 1.01 | S. cerevisiae strains, strain wild type, stronger effect = lower value 1.01
